This is part of a sample that, as a whole, favours compounds with a hit. Of some 83,000 tested, about 20% had one in any assay.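 Activity criterion: percent growth below 10, measured after cells in 96-well plates were exposed to a single compound concentration for 48 hours.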 Unmarked numbers belong to inactive results. The source made the active and inactive calls.

One assay relates to SK-OV-3 ovarian. The assay is described as follows: NCI-60 one-dose screen, 48 h (100 = growth as untreated, 0 = no growth, -100 = all killed). The conditions noted are these: 10 µM unless noted.
Consider `CCCCCCCCCCCCOB(OCCCCCCCCCCCC)OCCCCCCCCCCCC`, for which the growth was -1.64% (active).

`CNC(C)=O`: the growth was 102%.

As for `COc1cc2nc(N3CCC[C@@H](NC4=CC(=O)c5ccccc5C4=O)C3)nc(N)c2cc1OC`, the growth was 112%.

Turning to `COC(=O)[C@H]1[C@H](OC)[C@@H](OC(=O)/C=C/c2ccncc2)CC2CN3CCc4c([nH]c5cc(OC)ccc45)[C@@H]3C[C@@H]21` (some centres undefined), the growth was 89.1%.

With `Clc1nc(-c2cccnc2)nc2sc3c(c12)CCCCCC3`, the growth is 102%.

In the case of `O=c1oc2cc(OS(=O)(=O)c3ccc(F)cc3)ccc2c2c1CCCCC2`, the growth is 95.9%.

Regarding `CC(=O)C1CCC(C)=CC1=O` (centres undefined), the growth is 100%.

For the next assay, the system named is IGROV1 ovarian. Described as above. The conditions noted are these: 10 µM unless noted.
`Cc1cc(C)c(S(=O)(=O)N2CCN(c3cc4c(cc3F)c(=O)c(C(=O)O)cn4C3CC3)CC2)c(C)c1`: the growth was 35.7%.

For `CCn1cc(C(=O)O)c(=O)c2cc(F)c(N3CCN(S(=O)(=O)c4ccc(OC)c(OC)c4)CC3)cc21`, the growth is 108%.

Consider `Cc1ccc(S(=O)(=O)OCC(=O)Nc2ccc(C(=O)O)c(O)c2)cc1`, for which the growth is -17.7% (active).

Take `O=S(=O)(c1ccccc1)n1ccc(-c2ccc3c(c2)CCO3)n1`: the growth is 75.7%.

For the compound `Clc1ccc(-c2nc(-c3ccco3)cn3ccnc23)cc1`, the growth was 40.7%.

For the compound `CCn1cc(C(=O)O)c(=O)c2cc(F)c(N3CCN(S(=O)(=O)c4cccc5ccccc45)CC3)cc21`, the growth was 13.7%.

`O=P([O-])(O)OP(=O)([O-])O.[NH-][C@H]1CCCC[C@@H]1[NH-].[OH-].[OH-].[Pt+4]`: the growth was 108%.

The values above are taken from PubChem BioAssay (NCI).
